Tested on: Vero E6 infected with SARS-CoV-2
Assay: inhibition of SARS-CoV-2 cytopathic effect; higher = more antiviral protection, active = above 15
Details: 48 h

Measured: inhibition of SARS-CoV-2 cytopathic effect

CCCCCCCC/C=C\CCCCCCCC(=O)NCCO [oleoylethanolamide]
inactive: 1 nM 1.05% | 8.33 nM -0.89% | 100 nM -0.87% | 833.33 nM 0.17% | 10000 nM -4.33%

Cc1cc([C@@H](C)Nc2ccccc2C(=O)O)c2nc(N3CCOCC3)cc(=O)n2c1
inactive: 1 nM -0.68% | 8.33 nM -0.79% | 100 nM -4.63% | 833.33 nM -7.74% | 10000 nM -2.98%

CN1CCC[C@@H]1CCO[C@](C)(c1ccccc1)c1ccc(Cl)cc1 [clemastine]
inactive: 1 nM 3.3% | 8.33 nM 4.37% | 100 nM 2.07% | 833.33 nM 0.78% | 10000 nM 0.68%

O=C(Cc1cccc(OC(F)(F)F)c1)Nc1ccc(CCCCc2nnc(NC(=O)Cc3ccccn3)s2)nn1
inactive: 1 nM -1.49% | 8.33 nM -0.26% | 100 nM -1.18% | 833.33 nM -5.17% | 10000 nM -3.68%

O=C1O[C@H](CO)[C@@H](O)[C@H](O)[C@H]1O [gluconolactone]
inactive: 1 nM -1.05% | 8.33 nM 1.67% | 100 nM -0.14% | 833.33 nM -0.97% | 10000 nM -1.07%

O=C(O)CCCCCCCC(=O)O [azelaic-acid]
inactive: 8.33 nM 0.49% | 100 nM -0.06% | 833.33 nM 0.7% | 10000 nM -3.28%
active: 1 nM 24.2%

Nc1nccc2c1ncn2[C@@H]1O[C@H](CO)[C@@H](O)[C@@H]1O [3-deazaadenosine]
inactive: 1 nM -0.84% | 8.33 nM -2% | 100 nM -2.27% | 833.33 nM -0.63% | 10000 nM -2.6%

CC1C=CC=CCCC=CC=CC=CC=CC(OC2OC(C)C(O)C(N)C2O)CC2OC(O)(CC(O)C(O)CCC(O)CC(O)CC(O)CC(=O)OC(C)C(C)C1O)CC(O)C2C(=O)O (stereo not given) [nystatin]
inactive: 1 nM 0.06% | 8.33 nM -1.74% | 100 nM -1.14% | 833.33 nM -1.11% | 10000 nM 3.99%

CCN(CC)CCCC(C)Nc1nc(C)cc(Nc2ccc3nc(C)cc(N)c3c2)n1 (stereo not given)
inactive: 1 nM -1.23% | 8.33 nM -0.04% | 100 nM 1.43% | 833.33 nM -0.56% | 10000 nM 0.17%

COC(=O)[C@H](Cc1ccccc1)NC(=O)[C@@H](N)CC(=O)O [aspartame]
inactive: 1 nM -0.23% | 8.33 nM -0.6% | 100 nM 0.53% | 833.33 nM -1.78% | 10000 nM 0.85%

CC(C)NCC(O)c1ccc2ccccc2c1 (stereo not given) [pronethalol]
inactive: 1 nM 0.73% | 8.33 nM 1% | 100 nM -0.07% | 833.33 nM 0.3% | 10000 nM -1.64%

OCCOCCN1CCN(C(c2ccccc2)c2ccc(Cl)cc2)CC1 (stereo not given) [hydroxyzine]
inactive: 1 nM 1.41% | 8.33 nM 0.93% | 100 nM 1.56% | 833.33 nM -1.88% | 10000 nM -4.3%

N#Cc1ccnc(N2C(=O)CC[C@H]2C(=O)N(c2cncc(F)c2)[C@H](C(=O)NC2CC(F)(F)C2)c2ccccc2Cl)c1 [ivosidenib]
inactive: 1 nM -0.33% | 8.33 nM 3.62% | 100 nM 0.3% | 833.33 nM 0.14% | 10000 nM 3.82%

C[N+]12CCCCC1CCC(=C(c1cccs1)c1cccs1)C2 (stereo not given) [tiquizium]
inactive: 1 nM -3.91% | 8.33 nM -0.22% | 100 nM 2.71% | 833.33 nM -2.14% | 10000 nM -3.03%

O=C(O)C1CSCN1 (stereo not given) [timonacic]
inactive: 1 nM -2.35% | 8.33 nM -1.08% | 100 nM 3.52% | 833.33 nM 10.6% | 10000 nM 4.51%

NP(N)(=O)NC(=O)c1ccc(F)cc1 [flurofamide]
inactive: 1 nM 3.53% | 8.33 nM -1.42% | 100 nM -1.3% | 833.33 nM 0.9% | 10000 nM 5.62%

COc1ccc(C2CC(c3ccccc3)=NN2c2ccc(S(N)(=O)=O)cc2)cc1 (stereo not given)
inactive: 1 nM 0.58% | 8.33 nM 2.1% | 100 nM 1.18% | 833.33 nM -2.57% | 10000 nM 0.95%

CN1CCCCC1Cn1cc(C(=O)c2cc([N+](=O)[O-])ccc2I)c2ccccc21 (stereo not given)
inactive: 1 nM -0.48% | 8.33 nM 0.44% | 100 nM 0.04% | 833.33 nM -2.69% | 10000 nM 4.92%

COc1ccc2cc3[n+](cc2c1OC)CCc1cc2c(cc1-3)OCO2 [berberine]
inactive: 1 nM -11.8% | 8.33 nM -10.1% | 100 nM -11% | 833.33 nM -3.86% | 10000 nM -3.62%

COc1cc(N2CCC(N3CCN(C)CC3)CC2)ccc1Nc1ncc(Cl)c(Nc2ccccc2S(=O)(=O)C(C)C)n1
inactive: 1 nM -0.23% | 8.33 nM -4.02% | 100 nM -0.56% | 833.33 nM -0.6% | 10000 nM -15.5%

O=C1CN(/N=C/c2ccc(-c3ccc([N+](=O)[O-])cc3)o2)C(=O)N1 [dantrolene]
inactive: 1 nM -2.23% | 8.33 nM 0.6% | 100 nM -1.1% | 833.33 nM -0.88% | 10000 nM 1.97%

CNC(=O)c1cc(Oc2ccc(NC(=O)Nc3cc(C(C)(C)C)nn3-c3ccc4ncccc4c3)c(F)c2)ccn1 [rebastinib]
inactive: 1 nM -1.46% | 8.33 nM 0.18% | 100 nM 1.77% | 833.33 nM 5.75% | 10000 nM 8.96%

Cc1cc2c(C(C)C)c(O)c(O)c(C=O)c2c(O)c1-c1c(C)cc2c(C(C)C)c(O)c(O)c(C=O)c2c1O [gossypol]
inactive: 1 nM -0.82% | 8.33 nM -3.04% | 100 nM -0.64% | 833.33 nM -2.5% | 10000 nM -6.17%

Cc1ccc(C(=O)Nc2ccc(CN3CCN(C)CC3)c(C(F)(F)F)c2)cc1C#Cc1cnc2cccnn12 [ponatinib]
inactive: 1 nM 0.65% | 8.33 nM 1.8% | 100 nM 5.2% | 833.33 nM 1.27% | 10000 nM -10.9%

N[C@@]1(C(=O)O)CC[C@H]2[C@H](C(=O)O)[C@H]21 [eglumetad]
inactive: 1 nM 0.4% | 8.33 nM -0.24% | 100 nM -0.34% | 833.33 nM -0.18% | 10000 nM 2.06%

Cc1ccc(/C=C2/C(=O)C3(C)CCC2C3(C)C)cc1 (stereo not given) [3-(4-methylbenzylidene)camphor]
inactive: 1 nM 0.22% | 8.33 nM 0.95% | 100 nM 2.26% | 833.33 nM 0.01% | 10000 nM 0.05%

Cn1cc(C(=O)C(=O)N[C@H]2CN3CCC2CC3)c2ccccc21
inactive: 1 nM 0.78% | 8.33 nM 1.33% | 100 nM 0.72% | 833.33 nM -1.49% | 10000 nM 1.51%

CN(CCOc1ccc(-c2ccc3c(c2)OCO3)cc1C(C)(C)C)CC(=O)O
inactive: 1 nM 1.26% | 8.33 nM -3.67% | 100 nM -6.89% | 833.33 nM -0.1% | 10000 nM -1.31%

Fc1cc(F)c2c(c1)[C@H]1C=CC[C@H]1C(c1cccnc1)N2 (stereo not given in full) [Golgicide A]
inactive: 1 nM -0.89% | 8.33 nM 0.7% | 100 nM -0.27% | 833.33 nM -0.71% | 10000 nM -3.16%

CCN(CC)CCNC(=O)c1cc(Br)c(N)cc1OC [bromopride]
inactive: 1 nM -3.41% | 8.33 nM -1.83% | 100 nM -0.25% | 833.33 nM -3.5% | 10000 nM -1.74%

C[C@H]1C[C@H]2[C@@H]3CCC4=CC(=O)C=C[C@]4(C)[C@@]3(F)[C@@H](O)C[C@]2(C)[C@@]1(O)C(=O)CO [betamethasone]
inactive: 1 nM 0.395% | 8.33 nM -1.08% | 100 nM 2.04% | 833.33 nM 1.69% | 10000 nM -0.195%

CCCSc1nc(N[C@@H]2C[C@H]2c2ccc(F)c(F)c2)c2nnn([C@@H]3C[C@H](OCCO)[C@@H](O)[C@H]3O)c2n1 [ticagrelor]
inactive: 1 nM -0.64% | 8.33 nM 1.24% | 100 nM -0.46% | 833.33 nM 0.82% | 10000 nM 1.32%

COc1ccc(-c2cc3nccn3c(Nc3ncccc3C(N)=O)n2)cc1OC
inactive: 1 nM -3.34% | 8.33 nM -0.9% | 100 nM -4.75% | 833.33 nM -2.69% | 10000 nM -6.9%

CCn1cc(C(=O)O)c(=O)c2cc(F)c(N3CCNCC3)nc21 [enoxacin]
inactive: 1 nM 4.58% | 8.33 nM 2.38% | 100 nM 0.25% | 833.33 nM -2.16% | 10000 nM 0.56%

N#Cc1cc(NC(=O)C(=O)O)c(Cl)c(NC(=O)C(=O)O)c1 [lodoxamide]
inactive: 1 nM -2.56% | 8.33 nM 1.86% | 100 nM -0.16% | 833.33 nM -3.06% | 10000 nM -0.06%

O=P(O)(O)C(Cl)(Cl)P(=O)(O)O [clodronic-acid]
inactive: 1 nM 0.55% | 8.33 nM 0.27% | 100 nM 0.5% | 833.33 nM 2.21% | 10000 nM -1.06%

CCCCCCCCCCCC(=O)O [lauric-acid]
inactive: 1 nM 0.97% | 8.33 nM 2.75% | 100 nM 0.72% | 833.33 nM -1.45% | 10000 nM -1.99%

O=C1NC(=O)/C(=C/c2ccc3c(c2)OC(F)(F)O3)S1
inactive: 1 nM 2.29% | 8.33 nM 1.22% | 100 nM -6.83% | 833.33 nM -7.64% | 10000 nM -7.56%

O=C(O)COC(=O)Cc1ccccc1Nc1c(Cl)cccc1Cl [aceclofenac]
inactive: 1 nM 0.39% | 8.33 nM 0.9% | 100 nM 0.17% | 833.33 nM -0.85% | 10000 nM 0.58%

Cc1cn([C@H]2C[C@H](N=[N+]=[N-])[C@@H](CO)O2)c(=O)[nH]c1=O [zidovudine]
inactive: 1 nM 3.53% | 8.33 nM 3.15% | 100 nM 6.14% | 833.33 nM 2.68% | 10000 nM -0.41%
